Only some compounds are listed: those with a hit (about 4.8% of all), similar ones and a draw of the others.
ssDAF-12 act: activates DAF-12 receptor from parasite S. stercoralis | HEK293 ssDAF-12/GRIP1 lit1-tk-luc reporter, luminescence; % of 3 µM dafachronic acid response | activation, % at 6.8 µM | hit rate 1% among 370,000;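 active means activation above the mean over all tested compounds plus 3 SD, cut at about 0.9% in these data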
DAX1 inh-1: NR0B1 (DAX1) inhibition; P51843; HEK293 Gal4-DAX1 luciferase reporter, luminescence; inhibition, % at 6.75 µM; hit rate 0.99% among 340,000; AID 504766;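 active means inhibition above the mean over all tested compounds plus 3 SD, cut at about 4.2% in these data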;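 further: inhibition shows as a rise in luminescence from relieved DAX1 repression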
SMARCA2 act: SMARCA2 function activation, primary screen; MG213 cells, MMTV-luciferase reporter, dexamethasone, overnight; activation, % at 9.1 µM; hit rate 1% among 370,000; AID 652017; in the data active means activation above about 7.8%
hgDAF12 agonist: activates the H. glycines DAF-12 receptor ligand-binding domain | HEK293 GAL4-hgDAF12 UAS-luciferase reporter, agonist luminescence; normalized to butyrate control | activation, % at 6.8 µM | AID 687014 | hit rate 1.8% among 370,000;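 active means activation above a cutoff set at the mean of all screened compounds plus 3 SD, cut at about 10% in these data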
DAX1 inh-2: blocks DAX1 repression of SF-1 activated StAR promoter. HEK293T StAR-luciferase reporter, SF-1/DAX-1 repression relief. inhibition, % at 6.8 µM. hit rate 1.1% among 370,000;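 active means inhibition above the mean over all tested compounds plus 3 SD, cut at about 3.6% in these data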;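 further: higher inhibition means more luminescence from relief of DAX-1 repression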
hcDAF12 agonist: activates DAF-12 receptor from parasite H. contortus | HEK293 hcDAF-12 lit1-tk-luc reporter, luminescence; 0% DMSO, 100% Δ7-dafachronic acid | activation, % at 6.8 µM | hit rate 1.4% among 370,000 | AID 652067;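 active means activation above the mean of all tested compounds plus 3 SD, cut at about 5.5% in these data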
DAX1 conf: NR0B1 (human) inhibition, confirmation | shares compounds with DAX1 inh-2 | HEK293T StAR-promoter luciferase reporter, SF-1/DAX-1 repression | inhibition, % at 6.8 µM | hit rate 87% among 2,400 | AID 652134;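 active means inhibition above the average of every tested compound plus 3 SD, cut at about 3.8% in these data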;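 further: active compounds raise luminescence by relieving repression of the StAR reporter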
Target sequence (P51843 whole entry, looked up): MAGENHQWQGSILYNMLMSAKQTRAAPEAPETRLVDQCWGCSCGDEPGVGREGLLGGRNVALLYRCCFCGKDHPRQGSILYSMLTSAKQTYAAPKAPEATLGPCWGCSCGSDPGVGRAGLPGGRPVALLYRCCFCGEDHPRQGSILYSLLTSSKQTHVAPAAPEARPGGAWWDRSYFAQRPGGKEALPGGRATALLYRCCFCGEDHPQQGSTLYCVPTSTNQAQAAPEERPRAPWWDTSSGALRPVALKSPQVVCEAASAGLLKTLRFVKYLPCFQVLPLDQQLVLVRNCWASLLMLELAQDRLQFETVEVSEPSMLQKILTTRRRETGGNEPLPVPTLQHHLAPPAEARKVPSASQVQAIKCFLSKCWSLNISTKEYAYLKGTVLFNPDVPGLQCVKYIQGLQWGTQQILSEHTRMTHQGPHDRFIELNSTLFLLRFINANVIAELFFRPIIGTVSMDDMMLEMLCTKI
SF1 mutant ctr: counter-screen for DAX1 inhibitors: nonselective inhibitors with SF-1 AF2 mutant | hit rate 78% among 2,400 | AID 652136 | HEK293 StAR-luciferase, luminescence | shares compounds with DAX1 inh-2 | inhibition, % at 6.8 µM;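 active means inhibition above the mean of all tested compounds plus 3 SD, cut at about 3% in these data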
SMARCA2 conf: SMARCA2 activation, confirmation screen. shares compounds with SMARCA2 act. MG213 cells, MMTV-luciferase with dexamethasone, luminescence, overnight; MG213 cells expressing E1A, Rb sequestered; DMSO wells 0%, reference activator 100%. activation, % at 9.1 µM. hit rate 30% among 3,500. AID 652260;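 active means activation above its plate's cutoff, the mean activation of tested wells plus 3 SD, cut at about 7.9% in these data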
GAL4-VP16 Luc: counter-screen for SMARCA2 activators: GAL4-VP16 luciferase reporter activation | shares compounds with SMARCA2 act | AID 686939 | hit rate 41% among 3,500 | activation, % at 9.1 µM | HEK293 GAL4-VP16 pG5luc reporter, luciferase luminescence; scaled: DMSO wells 0%, SAHA wells 100%;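 active means activation above the solvent-only control well mean plus 3 SD, averaged across control plates, cut at about 5.2% in these data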
LXRb hcDAF ctr: counter-screen for hcDAF-12 agonists: agonists of human LXR-beta | HEK293 Gal4-LXR tk-luc reporter, luminescence, 24 h; normalized: DMSO 0%, positive control 100% | shares compounds with hcDAF12 agonist | activation, % at 6.8 µM | 3,400 tested, under 10 active | AID 743027;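 active means mean percent activation of the reporter above a cutoff set as the average over tested compounds plus their standard deviation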
hcDAF12 conf: confirmation of H. contortus DAF-12 agonists. shares compounds with hcDAF12 agonist. HEK293 hcDAF-12 lit1-tk-luc reporter, luminescence; % of Δ7-dafachronic acid response. activation, % at 6.8 µM. hit rate 61% among 3,400;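 active means mean activation across triplicate tests above the threshold derived from the earlier primary screen, cut at about 5.5% in these data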
Numbers stand for hits; n = inactive; x = not tested or not shown.

SMILES	ssDAF-12 act	DAX1 inh-1	SMARCA2 act	hgDAF12 agonist	DAX1 inh-2	hcDAF12 agonist	DAX1 conf	SF1 mutant ctr	LXRb hcDAF ctr	hcDAF12 conf	others
Cc1cc(C)n(CCc2nc(-c3ccco3)cs2)n1	n	n	n	n	n	n	x	x	x	x
Cn1cc(Cl)c(C(=O)Nc2nc3ccccc3s2)n1	3.3	n	7.9	19	7.0	21	14	7.3	n	18
CC(C)(C)c1ccc(Nc2n[nH]c3ccccc23)cc1	2.9	x	n	27.8	10.8	13.4	11.7	4.6	n	20.1
CCC1CSC(=Nc2ccc(C)cc2)N1C(=O)CN1C(=O)NC2(CCCC2)C1=O (stereo unspecified)	n	n	9.7	13	10	8.4	9.1	n	n	6.3	SMARCA2 conf=11;GAL4-VP16 Luc=8.2
Fc1cccc(Cc2c(-c3cccc(Cl)c3)nc3c4ccccc4ccn23)c1	n	x	n	n	n	n	x	x	x	x
CC(=O)Nc1sc2c(c1-c1nc3ccccc3s1)CCOC2	n	x	x	n	x	n	x	x	x	x
Clc1ccccc1/C=N/NC1=Nc2cccc3cccc1c23	2.8	4.3	n	18	4.6	16	18	8.0	n	15
CC1CCN(C(=O)c2cc3c(ccc4ccccc43)o2)CC1	n	n	n	12	19	9.1	10	4.3	n	6.5
O=C(CSc1ccc(-c2nc3ccccc3[nH]2)cn1)Nc1ccc2c(c1)OCCO2	x	n	x	x	x	x	x	x	x	x
O=C(NCCc1c[nH]c2ccccc12)c1cnc2n(c1=O)CCS2	n	n	n	n	n	n	x	x	x	x
O=C1C(C=Nc2ccccc2O)=C(O)c2ccccc21	2.0	n	n	16	5.9	20	12	5.1	n	19
Fc1ccc(-c2cnn3c(-c4cccs4)ccnc23)cc1	3.9	4.9	n	33	7.2	32	18	11	n	23
O=C(c1c(Cl)nc2sccn12)N(C(=O)c1c(Cl)nc2sccn12)c1ccc(Cl)cn1	1.2	n	n	n	5.4	7.9	11	3.0	n	11
Cc1ccc(-c2cc(-c3ccccc3)no2)c(O)c1	3.1	n	n	11.2	6.8	15.9	14.0	3.7	n	19.2
Cc1cccc(NC(=S)N=Nc2c(O)[nH]c3ccccc23)c1	n	n	n	n	n	n	x	x	x	x
c1ccc(Nc2nnc(-c3ccc4c(c3)OCO4)o2)cc1	1.2	x	n	n	5.1	7.7	6.6	n	n	n
Nc1ccccc1-n1nc2ccc3ccccc3c2n1	3.1	4.6	n	20	9.6	18	15	8.5	n	23
CCC(CC)c1nnc(NC(=O)c2ccc3ccccc3n2)s1	2.1	n	n	n	4.6	11	10	6.8	n	11
Cn1c(=O)c2c(nc(CN3CCN(Cc4ccccc4)CC3)n2Cc2ccc(Cl)cc2)n(C)c1=O	n	n	n	n	n	n	x	x	x	x
O=c1c2ccccc2c(C=Nc2cccc(S(=O)(=O)NCc3ccco3)c2)c(O)n1-c1ccc(Cl)cn1	n	n	n	n	n	n	x	x	x	x
CSCCC(N=C(NS(=O)(=O)c1ccc(Br)cc1)c1ccccc1)C(=O)O (stereo unspecified)	n	n	n	n	n	n	x	x	x	x
CCOC(=O)c1c(CN2CCOCC2)n(C)c2cc(Br)c(O)c(CN(C)C)c12	n	n	n	n	n	n	x	x	x	x
CCOC(=O)C1=CCC(c2ccccc2)N(S(C)(=O)=O)C1 (stereo unspecified)	n	x	n	n	n	n	x	x	x	x
CCOc1ccc(NC(=O)c2ccccc2NC(=O)CNC2CCCC(C)C2C)cc1 (stereo unspecified)	n	n	n	n	n	n	x	x	x	x
O=S1(=O)c2ccc(N3CCC[C@@H]3CO)cc2OCCCN1C1CC1	n	x	n	n	n	n	x	x	x	x
SMILES	ssDAF-12 act	DAX1 inh-1	SMARCA2 act	hgDAF12 agonist	DAX1 inh-2	hcDAF12 agonist	DAX1 conf	SF1 mutant ctr	LXRb hcDAF ctr	hcDAF12 conf	others
O=C(Nc1ccc([N+](=O)[O-])cc1Cl)c1cccc([N+](=O)[O-])c1	n	n	n	n	n	n	x	x	x	x
Fc1cccc(F)c1/C=C/c1ccc2ccccc2n1	2.7	n	n	20	5.7	23	16	8.4	n	23
c1cc(-c2cc3c(o2)CCCC3OCCN2CCOCC2)cs1 (stereo unspecified)	n	x	n	n	n	n	x	x	x	x
Cc1cnc(NC(=O)c2sc3ccccc3c2Cl)s1	3.1	n	n	30.2	5.4	17.2	6.4	n	n	16.8
N/C(=N\OC(=O)c1cccc(F)c1)c1ccccn1	n	n	n	n	10.6	8.2	11.5	5.2	n	n
CCCN(CC(=O)Nc1ccccc1C)C(=O)c1ccc2c(c1)OCO2	n	n	n	n	n	n	x	x	x	x
Clc1cnc(N/N=C/c2ccco2)c(Cl)c1	n	n	n	11	4.8	7.9	14	8.8	n	8.0
Cc1ccc(SCc2cn3c(C)csc3n2)cc1	n	n	10	12	5.2	8.0	17	7.0	n	7.8	SMARCA2 conf=n;GAL4-VP16 Luc=8.8
COc1ccc(OCCSc2ncccn2)cc1	n	n	n	12	4.8	6.9	11	7.8	n	6.6
Cc1ccc2nc(-c3ccc(NC(=O)C4CCCO4)cc3)[nH]c2c1 (stereo unspecified)	n	n	n	n	7.3	7.7	12	6.2	n	n
Cn1c(Cc2nc3ccccc3n2C)nc2ccccc21	n	n	n	n	n	n	x	x	x	x
CCOc1c2ccc(C(=O)NCCc3ccc(C)cc3)cc2nn1CC	n	n	n	n	n	n	x	x	x	x
COc1ccc2oc(=Nc3ccccc3)c(-c3nc4ccccc4[nH]3)cc2c1	3.8	n	11	21	5.0	22	3.7	n	n	8.0	SMARCA2 conf=n;GAL4-VP16 Luc=9.8
Cc1ccc(-c2noc(-c3cccs3)n2)cc1	n	n	n	16	6.2	8.9	16	11	n	16
